Consider 21 compounds from PubChem BioAssay AID463095 (Sanford-Burnham Center for Chemical Genomics, 2010).

This is one part of the list. The source made the active and inactive calls.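 Rule for the calls: active = proliferation increase above 40% at any of the four tested concentrations; inactive = the rest.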

The nature of the experiment: MIN6 insulinoma cell replication enhancers – MIN6 cells, mouse, confirmation (AID 463095). The conditions noted are these: MIN6 beta-cell proliferation, ATPlite luminescence, 48 h, cells kept in 0.2% serum, scaled between 0.2% and 10% serum; series mostly up to 50 µM. On the technique in general: ATP-based viability assays read luminescence as a measure of living cells.
Regarding `S=C(Nc1cccc(Cl)c1)Nc1ccc2cn[nH]c2c1`, the result was inactive.

Consider `COC(=O)Nc1sc2nc(C)cc(C)c2c1-n1cccc1`, for which the result was inactive.

Take `O=C(Nc1ccc(F)cc1)C1CCCN(S(=O)(=O)c2ccc(-n3cnnn3)cc2)C1` (stereo unspecified): the outcome was inactive.

As to `CC(=O)c1cccc(NC(=O)COc2ccc(S(=O)(=O)N3CCOCC3)cc2)c1`, the outcome was inactive.

Regarding `CCCNC(=O)CCn1nc(-c2ccccc2)c2ccccc2c1=O`, the outcome was inactive.

As for `Cc1ccc(S(=O)(=O)N2CCCCC2)cc1C(=O)N1CCN(CCO)CC1`, the outcome was inactive.

Take `Cc1nn(C(C)C(=O)NCCC2=CCCCC2)c(=O)c2nn(-c3ccccc3)c(C)c12` (stereo unspecified): the result was inactive.

In the case of `O=C(CSc1nc2ccccc2[nH]1)N/N=C/C=C\c1ccccc1[N+](=O)[O-]`, the result was inactive.

Turning to `COc1cc2c(cc1OC)C(C(=O)NCc1ccco1)C1c3ccccc3CCN1C2=O` (stereo unspecified), the result was inactive.

For `CCOC(=O)C1=C(CC)OC(N)=C(C#N)C1c1ccc(F)cc1F` (stereo unspecified), the result was inactive.

As to `Cc1ccc(C(=O)Nc2ccc(NC(=O)c3cccs3)cc2)c(C)c1`, the outcome was inactive.

For the compound `Cc1cc(NC(=O)CSc2nc3ccccc3n2CC(C)C)no1`, the result was inactive.

Consider `CN(Cc1ccc(F)cc1Cl)S(=O)(=O)c1cccs1`, for which the outcome was inactive.

Take `Cn1nc(-c2ccccc2)c2cc([N+](=O)[O-])ccc21`: the outcome was inactive.

Regarding `N#Cc1cccc(CN2CCC(=O)N([C@H](CO)c3ccccc3)CC2)c1`, the result was inactive.

With `COc1ccc(CCC(=O)c2ccc(OC)cc2)cc1`, the outcome was inactive.

`C/C(=N\NC(=O)c1ccccc1C)c1ccc(N2CCOCC2)cc1`: the result was inactive.

Regarding `Cc1cc(NC(=O)c2ccco2)c(=O)n(Cc2c(F)cccc2Cl)c1`, the outcome was inactive.

With `O=C(NNC(=S)NCc1ccccc1)c1ccc(OC(F)F)cc1`, the result was inactive.

For the compound `Cc1ccccc1NC(=S)NNC(=O)c1cccc(Br)c1`, the outcome was inactive.

For `O=S(=O)(NCCOc1cccc2cccnc12)c1ccc(F)cc1`, the outcome was inactive.
